Source: PubChem BioAssay (several laboratories)
Hits are enriched below; roughly 3.8% of the tested compounds scored in any of these assays.
TIM10 inh = growth inhibitors of isogenic TIM10 control yeast, primary screen, counter-screen for tim10-1 yeast inhibitor project, luminescence, uHTS; actives 1.4% (n = 330,000); AID 463195, 2010; S. cerevisiae TIM10 strain growth, BacTiter-Glo luminescence, 24 h; inhibition, % at 10 µM;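 active means inhibition of 40% or more at the single tested concentration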;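 further: wild-type TIM10 isogenic control strain grown at permissive 25 °C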
tim10-1 inh = growth inhibitors of tim10-1 mutant yeast, primary screen, luminescence, uHTS. actives 2.2% (n = 330,000). inhibition, % at 20 µM. S. cerevisiae tim10-1 ts strain growth, BacTiter-Glo, 24 h;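 active means inhibition of at least 40%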;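 further: mutant grown at 25 °C; 0% = DMSO wells with yeast and 100% = wells holding no yeast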
NALP3 yeast inh = NALP3 inflammasome inhibitors in reconstituted yeast, primary screen, luminescence, uHTS; Yeast reconstituted NLRP3/ASC/caspase-1, beta-gal luminescence, 24 h; inhibition, % at 10 µM; actives 0.39% (n = 330,000); AID 2825, 2010;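 active means inhibition of 50% or more; inactive means inhibition below 50%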;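 further: plate controls were induced DMSO wells for no effect and uninduced yeast grown without galactose for full effect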
tim23-1 inh = growth inhibitors of tim23-1 mutant yeast, primary screen, luminescence, uHTS; S. cerevisiae tim23-1 growth, BacTiter-Glo luminescence, 24 h; inhibition, % at 20 µM; actives 1.3% (n = 330,000);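 active means growth inhibition of the mutant yeast at or above 50%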;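 further: temperature-sensitive mutant grown at 25 °C; plate controls were DMSO-treated mutant yeast for no effect and medium wells lacking yeast for full effect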
CR mimetic SO = reduction of superoxide in aged yeast, primary screen, HTS; S. cerevisiae aged cells, superoxide DHE fluorescence; stronger effect = lower value; superoxide response (% of plate mean), % at 10 µM; actives 0.18% (n = 330,000);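 active means superoxide response under a set limit, about three screen SD below normal, cut at about 65% in these data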;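 further: yeast aged for seven days with compound at 30 °C before DHE staining; 100% = average MFI of all compound-treated wells on the plate with controls excluded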
tim10-1 confirm = growth inhibitors of tim10-1 mutant yeast, confirmation, single concentration, luminescence, S. cerevisiae; actives 56% (n = 7,400); shares compounds with tim10-1 inh; inhibition, % at 20 µM; S. cerevisiae tim10-1 ts strain growth, BacTiter-Glo, 24 h; AID 463213, 2010;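 active means inhibition of yeast growth at or above a set limit in either of two repeat tests at 20 µM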;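 further: tim10-1 mutant grown at permissive 25 °C to find synthetic lethal compounds; 0% = DMSO yeast wells and 100% = medium wells without yeast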
Active calls of the source: *.

`CC(C)OP(=O)(OC(C)C)C(Nc1ccc([N+](=O)[O-])cc1)c1cccc([N+](=O)[O-])c1` (stereo unspecified) gave TIM10 inh 28.1, tim10-1 inh 14.0, NALP3 yeast inh 12.1, tim23-1 inh 22.6 and CR mimetic SO 112.2.
For COc1ccc2cc(C)c3nnc(SCC(=O)Nc4nc(-c5ccccc5)cs4)n3c2c1 the results were TIM10 inh 27.5, tim10-1 inh 22.3, NALP3 yeast inh -6.2, tim23-1 inh 24.9 and CR mimetic SO 103.7.
`Cc1cc(NS(=O)(=O)c2ccc(NC(=S)Nc3ccc(Cl)cc3C)cc2)no1` gave TIM10 inh 18.1, tim10-1 inh 18.5, NALP3 yeast inh 14.0, tim23-1 inh 19.0 and CR mimetic SO 114.6.
For COc1ccc(C2=NN(C(=O)CCC(=O)O)C(c3ccccc3)C2)cc1 (stereo unspecified) the results were TIM10 inh 2.9, tim10-1 inh 13.1, NALP3 yeast inh 15.5 and tim23-1 inh 5.0.
For O=C(Nc1cccc(N2C(=O)C=CC2=O)c1)c1cccs1 the results were TIM10 inh 8.5, tim10-1 inh 62.8*, NALP3 yeast inh -12.8, tim23-1 inh -5.3, CR mimetic SO 98.0 and tim10-1 confirm 56.6*.
CCOC(=O)c1sc2ncnc(NCc3ccco3)c2c1C was read as TIM10 inh 25.9, tim10-1 inh 47.4*, NALP3 yeast inh 16.7, tim23-1 inh 36.4, CR mimetic SO 95.4 and tim10-1 confirm 35.0*.
Screening CC(=O)Nc1ccc(C(=O)NCC(=O)OCc2ccccc2F)cc1 returned TIM10 inh -5.0, tim10-1 inh 18.2, NALP3 yeast inh -12.7, tim23-1 inh 14.4 and CR mimetic SO 94.2.
Cn1c(N)c(C(=O)COC(=O)CC(NC(=O)c2ccccc2Cl)c2ccccc2)c(=O)n(C)c1=O (stereo unspecified) was read as TIM10 inh 1.6, tim10-1 inh -7.8, NALP3 yeast inh 11.3, tim23-1 inh 1.5 and CR mimetic SO 97.2.
COC(CN(C(=O)CCl)C(C(=O)NC1CCCCC1)c1ccc(Cl)cc1)OC (stereo unspecified) was read as TIM10 inh 33.6, tim10-1 inh 43.0*, NALP3 yeast inh 3.7, tim23-1 inh 38.3, CR mimetic SO 83.0 and tim10-1 confirm 29.9.
Screening CC(=O)Oc1ccc(N2C(=O)C3C4C=CC(CO)(O4)C3C2=O)cc1 (stereo unspecified) returned TIM10 inh -5.8, tim10-1 inh -0.7, NALP3 yeast inh 13.8, tim23-1 inh 6.8 and CR mimetic SO 95.3.
`COCCN1Cc2cccc(C(=O)Nc3ccc4c(c3)OCCO4)c2C1=O` gave TIM10 inh 13.7, tim10-1 inh 45.5*, NALP3 yeast inh 6.7, tim23-1 inh 19.7, CR mimetic SO 91.2 and tim10-1 confirm 18.2.
For C/C(=N\O)c1ccc2c3ccccc3n(C)c2c1 the results were TIM10 inh 17.8, tim10-1 inh 44.3*, NALP3 yeast inh 19.3, tim23-1 inh 46.3, CR mimetic SO 102.8 and tim10-1 confirm 22.8.
O=C(C1CC1)N1CCc2cc(Br)cc(S(=O)(=O)N3CCN(c4ccccn4)CC3)c21 was read as TIM10 inh 10.4, tim10-1 inh 43.8*, NALP3 yeast inh 20.4, tim23-1 inh 28.2, CR mimetic SO 96.0 and tim10-1 confirm 36.6*.
`COC(=O)C(Cc1ccccc1)NC(=O)CCCC(=O)NCc1cccc(OC)c1` (stereo unspecified) gave TIM10 inh -0.6, tim10-1 inh 10.7, NALP3 yeast inh 13.6, tim23-1 inh -2.4 and CR mimetic SO 98.1.
For Cn1c(=O)c2c(n3cnnc13)-c1ccccc1CC21CCCC1 the results were TIM10 inh -37.3, tim10-1 inh 20.0, NALP3 yeast inh -17.8, tim23-1 inh 29.5 and CR mimetic SO 101.8.
CCCc1cc(-c2n[nH]c(=S)n2-c2cccc(C)c2)cs1 was read as TIM10 inh 27.9, tim10-1 inh 46.0*, NALP3 yeast inh 18.3, tim23-1 inh 48.5, CR mimetic SO 104.7 and tim10-1 confirm 39.2*.
`CCOC(=O)c1nn(-c2ccccc2C)c(=O)c2c(N)scc12` gave TIM10 inh -6.0, tim10-1 inh 18.5, NALP3 yeast inh 15.2, tim23-1 inh 4.5 and CR mimetic SO 107.6.
`CC[N+](CC)(CC#Cc1ccccc1)CC(=O)c1ccc(Cl)cc1` gave TIM10 inh -5.3, tim10-1 inh 50.8*, NALP3 yeast inh -3.7, tim23-1 inh 21.9, CR mimetic SO 95.9 and tim10-1 confirm 44.9*.
Screening COc1ccccc1NS(=O)(=O)c1ccc(-c2cnc(C3CC3)o2)cc1 returned TIM10 inh -10.7, tim10-1 inh 30.5, NALP3 yeast inh 18.1, tim23-1 inh 26.3 and CR mimetic SO 97.2.
For COc1ccc(C2/C=C\CN(C(=O)c3ccc(C)cc3)CC(=O)N2Cc2ccc(F)cc2)cc1 (stereo unspecified) the results were TIM10 inh 12.7, tim10-1 inh 40.2*, NALP3 yeast inh 14.3, tim23-1 inh 8.2 and tim10-1 confirm 20.6.
`CC12CC(O)C3c4ccc(O)cc4CCC3C1CC/C2=N\O` (stereo unspecified) gave TIM10 inh 7.0, tim10-1 inh -3.9, NALP3 yeast inh -6.1, tim23-1 inh -6.9 and CR mimetic SO 97.8.
`CCN(CC)C(c1ccc(C)cc1)c1nnnn1C1CCCCC1` (stereo unspecified) gave TIM10 inh 36.0, tim10-1 inh 44.2*, NALP3 yeast inh 25.7, tim23-1 inh 46.8, CR mimetic SO 103.7 and tim10-1 confirm 29.3.
`CCc1ccc(/C=C2\Oc3cc(OS(C)(=O)=O)ccc3C2=O)cc1` gave TIM10 inh 10.8, tim10-1 inh 40.4*, NALP3 yeast inh 30.7, tim23-1 inh 25.1, CR mimetic SO 88.3 and tim10-1 confirm 26.1.
Screening COc1ccc(C2C(=O)N(CCc3ccccc3)CC(=O)N2C2CCCC2)cc1 (stereo unspecified) returned TIM10 inh 15.7, tim10-1 inh 44.2*, NALP3 yeast inh 6.6, tim23-1 inh 32.5, CR mimetic SO 105.0 and tim10-1 confirm 29.4*.
For CC(=O)[C@H]1[C@H](C#N)C[C@H]2[C@@H]3CC=C4C[C@@H](O)CC[C@]4(C)[C@H]3CC[C@@]21C the results were TIM10 inh 35.8, tim10-1 inh 40.6*, NALP3 yeast inh 8.7, tim23-1 inh 38.6, CR mimetic SO 127.8 and tim10-1 confirm 33.9*.
For CCN(c1ccccc1)S(=O)(=O)c1ccc2ccccc2c1 the results were TIM10 inh -0.1, tim10-1 inh 9.1, NALP3 yeast inh 6.9, tim23-1 inh 16.6 and CR mimetic SO 89.8.
